aSyn yeast inh: rescues yeast growth from alpha-synuclein toxicity; Yeast expressing alpha-synuclein, growth rescue, BacTiter-Glo, 24 h; Potency, µM (doses to about 46.1 µM), without a hit: at the top dose growth rescue (activation), actives largely listed as activators; 370,000 compounds, 0.14% hits; AID 652106; further: % of control where 0% means no effect; nearly all actives have a fitted effect of over 65% in size
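Screening used galactose-induced yeast with toxic alpha-synuclein levels, exposed to compound for 24 hr at 30 deg C. Cell growth, read with BacTiter-Glo luminescence, gave the measured signal.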
FUS yeast rescue: FUS proteinopathy suppression in yeast | AID 1347120 | S. cerevisiae FUS-expressing, growth rescue, OD600, 24 h | 390,000 compounds, 0.24% hits | Potency, µM (highest dose often 76.6 µM), most hits filed as activators;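 further: plate controls were DMSO vehicle for no effect and reference control for full effect; nearly all actives have a fitted effect of over 55% in size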
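Absorbance at 600 nm, taken 24hr after compound addition, measured rescue of FUS-yeast growth at 30C. Induction used 2% galactose with seeding at OD 0.005. Controls: CP55940 from 92uM final, DMSO only.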
ERG-DNA inh: ERG Ets/DNA interaction inhibition | P11308 | fluorescence polarization, His-ERG Ets domain / labelled DNA | Potency, µM (titrated, usually from 76.9 µM), for the others: at the highest dose FP activity, negative = inhibition, most hits filed as inhibitors | 370,000 compounds, 0.028% hits; active means well fitted inhibition curve with a large enough effect in the polarisation, with a control signal flat; inconclusive means small, poorly fitted or top-dose-only effect, or effect the other way, or a change in a side signal; inactive means no such curve, though single readings can be large or run the other way; the % refers to the polarisation;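 further: polarization taken with two DNA probes labelled with fluorescein and Texas red; % of control where 0% means no effect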
Target sequence (P11308 whole entry, looked up, the tested form may be a part): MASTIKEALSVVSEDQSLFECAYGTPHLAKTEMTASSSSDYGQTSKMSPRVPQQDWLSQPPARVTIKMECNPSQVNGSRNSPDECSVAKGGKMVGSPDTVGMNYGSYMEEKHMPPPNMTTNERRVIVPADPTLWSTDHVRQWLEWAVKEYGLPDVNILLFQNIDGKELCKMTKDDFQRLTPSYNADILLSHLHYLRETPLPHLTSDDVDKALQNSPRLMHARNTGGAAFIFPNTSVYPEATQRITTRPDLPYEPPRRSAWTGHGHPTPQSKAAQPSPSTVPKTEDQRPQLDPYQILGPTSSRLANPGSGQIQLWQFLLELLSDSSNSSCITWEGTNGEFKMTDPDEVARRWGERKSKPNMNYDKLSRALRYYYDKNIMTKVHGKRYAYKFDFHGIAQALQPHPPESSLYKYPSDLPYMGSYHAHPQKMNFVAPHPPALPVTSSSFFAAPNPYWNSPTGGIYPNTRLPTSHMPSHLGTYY
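His-tagged ERG Ets domain (1 uM in the protein solution; 300mM KCl, 50mM Tris-HCl, 1mM EDTA, 1mM DTT, pH 7.5) received compound, then a probe mix of 5 nM fluorescein-DNA and 100nM Texas-615-DNA. Fluorescence polarization was read for both dyes.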
Mito fusion act: inhibitors of mitochondrial division or activators of mitochondrial fusion. S. cerevisiae fusion-defective mutant growth rescue, CellTiterGlo 48 h. Potency, µM (highest dose often 46.1 µM), inactives show at the top dose growth rescue (activation), hits mostly activators. 320,000 compounds, 0.23% hits; further: % of control where 0% means no effect; nearly all actives have a fitted effect of over 45% in size
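Yeast fusion mutant, YPEG (non-fermentable carbon), compound, 48 h at 37C non-permissive; CellTiterGlo added, 10 min RT, luminescence read. Rescued growth = division inhibition.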
Abeta yeast res: restores growth of yeast expressing A-beta42 peptide | yeast expressing A-beta42, growth rescue, OD600, 48 h; response scale: 0% DMSO, 100% iron-clioquinol control | Potency, µM (titrated, usually from 46.1 µM), hits mostly activators | 410,000 compounds, 0.063% hits | AID 1347071; further: nearly all actives have a fitted effect of over 55% in size
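Yeast A-beta toxicity model in growth medium with pinned compounds, 48 h at 30 C; growth read as absorbance at 600 nm. Normalized to FeCl3/clioquinol equimolar mix (positive) and DMSO (negative).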
TDP-43 yeast inh: TDP-43 toxicity inhibition in yeast. TDP-43 expressing yeast growth rescue, BacTiter-Glo, 24 h. Potency, µM (highest dose often 46.1 µM), for inactives: at the highest dose growth rescue (activation), hits mostly activators. 410,000 compounds, 1.8% hits. AID 652104; further: % of control where 0% means no effect; nearly all actives have a fitted effect of over 50% in size
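Yeast cells expressing TDP-43 under galactose induction are exposed to compounds for 24 hr at 30 deg C. BacTiter-Glo luminescence measures growth, so protective compounds score as activators.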
Numbers without * were called inactive; i = inactive; ? = inconclusive; · = no result given; ! = not active in a repeat; [ ] = remark or other dose. Most compounds without a hit are left out; they make up all but 2.2% or so of the library. Unless noted, the call rests on the fitted dose curve; in most records, active means well fitted curve in the direction sought with a large enough effect; inconclusive means small, poorly fitted or top-dose-only effect, or another doubt; inactive means no such curve, though single readings can be large; an effect the other way counts as inactive or inconclusive. Potency means the concentration at half of the fitted maximal effect.

SMILES	aSyn yeast inh	FUS yeast rescue	ERG-DNA inh	Mito fusion act	Abeta yeast res	TDP-43 yeast inh
O=C(C[n+]1cccc(Cl)c1)c1ccc(O)c(O)c1	7.1%	·	·	·	·	·
CCc1ccc2c(-c3cccc(Cl)c3)nc(=O)n(CC)c2n1	-0.5%	·	·	11.6µM*	·	·
CCCSc1ncc(Cl)c(C(=O)N(Cc2ccc(N(C)C)cc2)C2CCS(=O)(=O)C2)n1 (centres undefined)	·	?	-1.3%	·	i	16.7%
COC(=O)Cn1ccc2cc(S(=O)(=O)N3CCCCCC3)ccc21	11.5%	i	-10.0%	-2.3%	i	15.8µM*!
CC(C)Oc1ccc(C2CC(=O)N(c3cccc(Br)c3)C2=O)cc1 (centres undefined)	9.3%	i	8.9%	-8.1%	i	20µM*
O=C(c1cc(C2CC2)on1)N(C1CCCCC1)C1CCCCC1	·	i	·	·	·	·
S=C(Nc1ccc(Cl)c(Cl)c1)NC1CCCCC1	-16.0%	i	1.2%	23.1%	i	-2.4%
O=[N+]([O-])c1ccc(NCCOc2ccccc2Cl)nc1	2.0%	i	-1.6%	1.5%	i	22.5%
CC(=O)N(c1ccc2oc(=O)sc2c1)S(=O)(=O)c1cccs1	-1.7%	28.2µM*	2.5%	-0.7%	i	25.0%
Cc1cccc(N2CCN(C(=O)CN3C(=O)COc4ccc(S(=O)(=O)N5CCOCC5)cc43)CC2)c1C	0.1%	i	0.3%	·	i	2.4%
COC(=O)CN(C)C1CC(=O)N(c2ccc(Cl)cc2)C1=O (centres undefined)	2.4%	i	-4.0%	2.2%	i	17.8µM*
CCCCc1ccc(NC(=O)Nc2cnccn2)cc1	8.3%	i	-14.8%	5.0%	i	?
COc1ccc(NC(=O)C(=O)NCCc2csc(-c3ccc(Cl)cc3)n2)cc1	·	i	1.8%	·	i	9.9%
COc1ccc(CCN2CC(C(=O)OCC(=O)N(C)CC(=O)Nc3ccccc3Cl)CC2=O)cc1OC (centres undefined)	-1.0%	i	-6.0%	·	i	10.9%
O=C(CCCc1cccs1)Nc1nccs1	-2.4%	i	0.8%	-1.4%	i	-14.8%[9.22 µM]
Cc1cccc(-n2nnc(C(=O)NCc3ccc4c(c3)OCO4)c2N)c1	9.8%	i	-3.2%	7.5%	i	17.8µM*
COc1ccc(CN2C(=O)[C@@H]3C(c4ccccc4Cl)=NO[C@@H]3C2=O)cc1	-5.2%	i	-1.2%	-4.3%	i	?
Cc1cccc(OCC(=O)Nc2ccc3nc(C)sc3c2)c1	-39.2%	i	3.0%	-3.9%	i	2.51µM*
Cc1ccc(-c2cnc(-c3ccncc3)o2)cc1	5.1%	i	0.0%	-6.0%	i	15.8µM*
CC(C)(C)c1ccc(-c2nnc3n2N=C(c2ccc4ccccc4c2)CS3)cc1	·	i	·	·	·	·
CCN1C(=O)[C@H]2[C@@H](c3ccc(-c4cccc(Cl)c4)cc3)N[C@@](Cc3ccccc3)(C(=O)OC)[C@H]2C1=O	16.3%	14.1µM*	3.3%	23.4%	i	2.8%
COc1ccc(N=C2SCC(=O)N2Cc2ccccc2)cc1	-14.2%	i	3.8%	-0.1%	i	12.6µM*
COc1ccc(-c2cc3nc(NCC4CCCCC4)n(C)c(=O)c3s2)cc1OC	29.6%	i	·	·	22.4µM*	20µM*
COc1ccc(CNC(=O)C2(C)Cc3c(-c4ccc5c(c4)OCO5)ccnc3O2)cc1OC (centres undefined)	8.91µM*	i	·	·	i	19.7%
CCC1CN(C(=O)N2CCC(C(=O)NCc3cccc(F)c3)CC2)c2cc(C)ccc2O1 (centres undefined)	·	i	-3.3%	·	?	4.8%
SMILES	aSyn yeast inh	FUS yeast rescue	ERG-DNA inh	Mito fusion act	Abeta yeast res	TDP-43 yeast inh
Cc1ccn2c(c1)nc(=O)c1cc(S(=O)(=O)N3CCCCC3)c(Cl)cc12	?	i	0.1%	·	i	10.2%
O=C(OCc1cn(Cc2ccccc2Cl)nn1)N1CCOCC1	·	i	·	·	·	·
COc1ccc([C@H]2Cc3cccc(O)c3C(=O)O2)cc1O	7.7%	i	-0.8%	10.2%	i	11.2µM*
CCOc1cc2c(cc1/C=C/C(=O)O)OC(C)C2 (centres undefined)	-9.6%	i	-8.3%	6.4%	i	22.4µM*
COC(=O)COc1ccc2c(=O)c(-c3ccccc3)coc2c1	-1.7%	i	-8.8%	-2.6%	i	0.9%
O=C(NCc1nc2ccccc2[nH]1)C1=C[C@H](c2ccc(C(F)(F)F)cc2)C[C@H](OCc2ccc(CO)cc2)O1	-11.0%	25.1µM*	1.2%	6.8%	i	-1.2%
Cc1c(/C(O)=C2\C(=O)C(=O)N(CCCN(C)C)C2c2ccco2)cnn1-c1ccccc1 (centres undefined)	-1.8%	i	-3.5%	·	i	-8.3%
NC(=O)C1CCN(C(=O)c2ccc3nc(-c4ccccc4)c(-c4ccccc4)nc3c2)CC1	-8.6%	i	7.1%	-6.1%	i	1.9%
COc1cc(-c2noc(-c3nnn(-c4ccc(Cl)cc4)c3C)n2)cc(OC)c1OC	·	i	0.8%	·	i	22.6%
Cc1ccc(C)c(CN2C(=O)c3ccccc3S(=O)(=O)c3ccc(C(=O)N(C)C4CCCCC4)cc32)c1	·	i	0.6%	·	i	?
CCc1nn2c(=O)cc(COC(=O)CNC(=O)c3ccccc3)nc2s1	·	i	2.0%	·	i	-18.7%
COc1ccc(C2CC(=O)c3cc(-c4nc(-c5cccc([N+](=O)[O-])c5)cs4)c(=O)n(-c4ccc(C)c(C)c4)c3C2)cc1 (centres undefined)	·	i	-2.6%	·	i	-8.5%
CCC(=O)c1ccc(OCC(=O)N(Cc2nnc(-c3ccccc3Cl)o2)C2CC2)cc1	4.3%	i	9.4%	15.4%	i	20.6%
COc1cccc(C(O)c2nc(-c3ccc(Cl)cc3)cs2)c1 (centres undefined)	10.0%	i	·	·	?	12.6µM*
Cc1cccc(N(CC(=O)NCCSCc2ccc(Cl)cc2)S(C)(=O)=O)c1C	·	i	5.4%	·	?	15.8µM*
COc1ccc(S(=O)(=O)N2CCSC2)cc1C	0.9%	i	5.4%	0.2%	i	17.4%
Cc1ccc(-c2cc(C(=O)OC3CCOC3=O)c3ccccc3n2)c(C)c1 (centres undefined)	-10.1%	i	-1.9%	1.6%	i	17.8µM*
Cc1c(/C=C/C(=O)c2ccc(Cl)s2)cnn1C	3.0%	i	-2.9%	2.7%	i	12.6µM*
O=C1CC(c2ccccc2)Sc2ccccc2N1 (centres undefined)	·	i	-0.8%	-8.6%	i	11.2µM*
CS(=O)(=O)c1cccc(-c2nnc(NC(=O)c3ccc4c(c3)OCCO4)o2)c1	·	i	-17.6%	·	i	?
Cc1ccc(NC(=O)Cn2nnnc2-c2ccccc2N)cc1	·	i	-2.3%	·	?	11.2%
S=C(NCc1ccccn1)Nc1ccc(Br)cc1Cl	3.4%	i	-8.1%	8.5%	?	12.6µM*
Cc1[nH]c2ccc(C(=O)N3CCN(c4ccc(F)cc4)CC3)cc2c1C	13.2%	i	-10.0%	0.7%	i	14.1µM*

Assay outcomes: PubChem, National Center for Advancing Translational Sciences (NCATS)
